Test results published in PubChem BioAssay AID1159580 (chemical genetic matrix, 2015).
Hit rate of the full screen: of about 5,500 compounds, about 2,000 (36%) were called active. Roughly 18% stayed inconclusive and do not appear here. Rule as the data show it: active = normalized growth mostly below about 0.91 (no sharp cut-off); inconclusive = no clear call, values can overlap the other calls; inactive = mostly above about 0.92. The list shows a part of the results.

Assay: chemical genetic growth profiling, strain panel (AID 1159580);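 also: tested at 20 µM; growth read once vehicle control cultures reached saturation at 30 °C; 1 = growth at the plate median or of vehicle wells; lower values mean less growth of the strain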
Details: growth OD
[1] = S. cerevisiae deletion strains, locus YDL101C, strain DUN1, hits give low values
[2] = S. cerevisiae deletion strains, locus YHR030C, strain SLT2, hits give low values
[3] = S. cerevisiae deletion strains, locus YAL013W, strain DEP1, hits give low values
[4] = S. cerevisiae deletion strains, locus YBR229C, strain ROT2, hits give low values
[5] = S. cerevisiae deletion strains, locus YDR150W, strain NUM1, hits give low values
[6] = S. cerevisiae deletion strains, locus YEL061C, strain CIN8, hits give low values
[7] = S. cerevisiae deletion strains, locus YGR078C, strain PAC10, hits give low values
[8] = S. cerevisiae deletion strains, locus YHR087W, strain rtc3, hits give low values
[9] = S. cerevisiae deletion strains, locus YJR043C, strain POL32, hits give low values
[10] = S. cerevisiae deletion strains, locus YJR075W, strain HOC1, hits give low values
[11] = S. cerevisiae deletion strains, locus YLR039C, strain RIC1, hits give low values
[12] = S. cerevisiae deletion strains, locus YLR058C, strain SHM2 (second series), hits give low values
[13] = S. cerevisiae deletion strains, locus YLR085C, strain ARP6, hits give low values
[14] = S. cerevisiae deletion strains, locus YLR262C, strain YPT6, hits give low values
[15] = S. cerevisiae deletion strains, locus YML094W, strain GIM5, hits give low values
[16] = S. cerevisiae deletion strains, locus YMR219W, strain ESC1, hits give low values
[17] = S. cerevisiae deletion strains, locus YMR263W, strain SAP30, hits give low values
[18] = S. cerevisiae deletion strains, locus YMR307W, strain GAS1, hits give low values
[19] = S. cerevisiae deletion strains, locus YNL153C, strain GIM3, hits give low values
[20] = S. cerevisiae deletion strains, locus YNL298W, strain CLA4 (second series), hits give low values
[21] = S. cerevisiae deletion strains, locus YNL322C, strain KRE1, hits give low values
[22] = S. cerevisiae deletion strains, locus YNR030W, strain Alg12, hits give low values
[23] = S. cerevisiae deletion strains, locus YOL006C, strain TOP1, hits give low values
[24] = S. cerevisiae deletion strains, locus YPL055C, strain LGE1, hits give low values
[25] = S. cerevisiae deletion strains, locus YPL241C, strain CIN2, hits give low values
[26] = S. cerevisiae deletion strains, locus YPR135W, strain CTF4, hits give low values

Measured: normalized growth

Cc1c(C(=O)N2CCCCC2)cc(-c2ccccc2)n1-c1ccccc1
active: [2] 0.676 | S. cerevisiae deletion strains, locus YLR113W, strain HOG1, hits give low values 0.787 | S. cerevisiae deletion strains, locus YPL256C, strain CLN2, hits give low values 0.8
inactive: S. cerevisiae deletion strains, locus YAR019C, strain CDC15, hits give low values 0.964 | S. cerevisiae deletion strains, locus YBL105C, strain PKC1, hits give low values 0.975 | S. cerevisiae deletion strains, locus YBR135W, strain CKS1, hits give low values 0.969 | S. cerevisiae deletion strains, locus YBR136W, strain MEC1, hits give low values 0.969 | S. cerevisiae deletion strains, locus YBR160W, strain CDC28, hits give low values 0.959 | S. cerevisiae deletion strains, locus YDL017W, strain CDC7, hits give low values 0.973 | S. cerevisiae deletion strains, locus YDL028C, strain MPS1, hits give low values 0.946 | [1] 0.969 | S. cerevisiae deletion strains, locus YDL108W, strain KIN28, hits give low values 0.968 | S. cerevisiae deletion strains, locus YDL132W, strain cdc53, hits give low values 0.973 | S. cerevisiae deletion strains, locus YDL214C, strain PRR2, hits give low values 0.908 | S. cerevisiae deletion strains, locus YDR052C, strain DBF4, hits give low values 0.983 | S. cerevisiae deletion strains, locus YDR054C, strain cdc34, hits give low values 0.968 | S. cerevisiae deletion strains, locus YDR226W, strain ADK1, hits give low values 0.962 | S. cerevisiae deletion strains, locus YDR477W, strain SNF1, hits give low values 0.908 | S. cerevisiae deletion strains, locus YER123W, strain YCK3, hits give low values 0.896 | S. cerevisiae deletion strains, locus YER133W, strain GLC7, hits give low values 0.924 | S. cerevisiae deletion strains, locus YFL009W, strain cdc4, hits give low values 0.952 | S. cerevisiae deletion strains, locus YFL029C, strain CAK1, hits give low values 0.967 | S. cerevisiae deletion strains, locus YFR003C, strain YPI1, hits give low values 0.976 | S. cerevisiae deletion strains, locus YFR019W, strain FAB1, hits give low values 0.944 | S. cerevisiae deletion strains, locus YFR028C, strain CDC14, hits give low values 0.968 | S. cerevisiae deletion strains, locus YGR040W, strain KSS1, hits give low values 0.897 | S. cerevisiae deletion strains, locus YGR052W, strain FMP48, hits give low values 0.947 | S. cerevisiae deletion strains, locus YGR092W, strain DBF2, hits give low values 0.855 | S. cerevisiae deletion strains, locus YHR079C, strain IRE1, hits give low values 0.822 | S. cerevisiae deletion strains, locus YHR082C, strain KSP1, hits give low values 0.901 | S. cerevisiae deletion strains, locus YHR205W, strain SCH9, hits give low values 0.828 | S. cerevisiae deletion strains, locus YIL147C, strain SLN1, hits give low values 0.951 | S. cerevisiae deletion strains, locus YJL095W, strain BCK1, hits give low values 0.837 | S. cerevisiae deletion strains, locus YJL128C, strain PBS2, hits give low values 0.922 | S. cerevisiae deletion strains, locus YJL157C, strain FAR1, hits give low values 0.933 | S. cerevisiae deletion strains, locus YJR016C, strain ILV3, hits give low values 0.975 | S. cerevisiae deletion strains, locus YJR066W, strain TOR1 (second series), hits give low values 0.912 | S. cerevisiae deletion strains, locus YJR066W, strain TOR1, hits give low values 0.843 | S. cerevisiae deletion strains, locus YKL048C, strain ELM1, hits give low values 0.928 | S. cerevisiae deletion strains, locus YKL067W, strain YNK1, hits give low values 0.916 | S. cerevisiae deletion strains, locus YKL101W, strain HSL1, hits give low values 0.884 | S. cerevisiae deletion strains, locus YKL193C, strain SDS22, hits give low values 0.969 | S. cerevisiae deletion strains, locus YKL203C, strain TOR2, hits give low values 0.981 | S. cerevisiae deletion strains, locus YLR133W, strain CKI1, hits give low values 0.921 | S. cerevisiae deletion strains, locus YLR403W, strain SFP1, hits give low values 0.905 | S. cerevisiae deletion strains, locus YML070W, strain DAK1, hits give low values 0.898 | S. cerevisiae deletion strains, locus YMR001C, strain CDC5, hits give low values 0.944 | S. cerevisiae deletion strains, locus YMR205C, strain PFK2 (second series), hits give low values 0.934 | S. cerevisiae deletion strains, locus YMR277W, strain FCP1, hits give low values 0.943 | S. cerevisiae deletion strains, locus YNL006W, strain LST8, hits give low values 0.965 | S. cerevisiae deletion strains, locus YNL020C, strain ARK1, hits give low values 0.921 | S. cerevisiae deletion strains, locus YNL161W, strain CBK1, hits give low values 0.972 | S. cerevisiae deletion strains, locus YNL183C, strain NPR1, hits give low values 0.942 | S. cerevisiae deletion strains, locus YNL207W, strain RIO2, hits give low values 0.974 | S. cerevisiae deletion strains, locus YNL222W, strain SSU72, hits give low values 0.949 | S. cerevisiae deletion strains, locus YNL307C, strain MCK1 (second series), hits give low values 0.881 | S. cerevisiae deletion strains, locus YOL078W, strain AVO1, hits give low values 0.974 | S. cerevisiae deletion strains, locus YOL136C, strain PFK27, hits give low values 0.88 | S. cerevisiae deletion strains, locus YOR061W, strain CKA2, hits give low values 0.918 | S. cerevisiae deletion strains, locus YOR119C, strain RIO1, hits give low values 0.932 | S. cerevisiae deletion strains, locus YOR231W, strain MKK1, hits give low values 0.823 | S. cerevisiae deletion strains, locus YOR329C, strain SCD5, hits give low values 0.977 | S. cerevisiae deletion strains, locus YPL031C, strain PHO85, hits give low values 0.891 | S. cerevisiae deletion strains, locus YPL153C, strain RAD53, hits give low values 0.91 | S. cerevisiae deletion strains, locus YPL204W, strain HRR25, hits give low values 0.899 | S. cerevisiae deletion strains, locus YPL209C, strain IPL1, hits give low values 0.974 | S. cerevisiae deletion strains, locus YPR025C, strain CCL1, hits give low values 0.981 | S. cerevisiae deletion strains, locus YPR106W, strain ISR1, hits give low values 0.958 | S. cerevisiae deletion strains, locus YPR111W, strain DBF20, hits give low values 0.94 | S. cerevisiae deletion strains, strain NNK1, hits give low values 0.962 | S. cerevisiae deletion strains, strain TSCII, hits give low values 0.96

Cc1nn(-c2ccccc2)nc1C(=O)NC(=O)N1CCCC1
inactive: [3] 0.992 | [4] 0.983 | [1] 0.949 | S. cerevisiae deletion strains, locus YDL134C, strain PPH21, hits give low values 1.01 | [5] 0.871 | [6] 1.02 | [7] 0.964 | [2] 0.94 | [8] 1.03 | [9] 0.977 | [10] 0.995 | [11] 0.998 | [12] 0.997 | [13] 1.02 | [14] 1.02 | [15] 1.02 | [16] 0.997 | [17] 0.987 | [18] 0.927 | S. cerevisiae deletion strains, locus YNL128W, strain TEP1, hits give low values 0.991 | [19] 0.986 | [20] 1.01 | [21] 0.995 | [22] 1 | [23] 0.955 | [24] 1 | [25] 0.965 | [26] 0.949

Cc1c(C(=O)O)cc(-c2ccccc2)n1-c1ccccc1
active: [2] 0.613 | [11] 0.674 | [13] 0.654 | [14] 0.66 | [18] 0.467 | [26] 0.64
inactive: [3] 0.988 | [4] 1.01 | [1] 1 | [5] 0.892 | [6] 0.941 | [7] 0.999 | [8] 0.985 | S. cerevisiae deletion strains, locus YJL187C, strain SWE1, hits give low values 0.988 | [9] 0.999 | [10] 0.959 | S. cerevisiae deletion strains, locus YKL190W, strain CNB1, hits give low values 0.975 | [12] 1.01 | [15] 0.945 | [16] 0.998 | [17] 0.981 | [19] 0.952 | [20] 0.869 | [21] 1 | [22] 0.923 | [23] 0.85 | [24] 0.865 | [25] 0.907 | S. cerevisiae strains, strain wild type, hits give low values 0.987
